NTMT1 inh: Primary qHTS for Inhibitors of N-terminal methyltransferase 1 (NTMT1): MTaseGlo Assay; N-terminal Xaa-Pro-Lys N-methyltransferase 1 (Homo sapiens), Q9BV86; NTMT1 MTase-Glo SAH luminescence, purified enzyme; Potency, µM (top dose mostly 114 µM), for the others: at the highest dose activity change, negative = inhibition, hits mostly inhibitors; 2.5% of 59,000 active;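 note: plate controls were DMSO vehicle for no effect and no enzyme for full effect; nearly all actives have a fitted effect of over 65% in size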
HTT-AS promoter: Primary qHTS for Identification of Small Molecule Activators of Huntingtin-Antisense Promoter Activity | 0.24% of 48,000 active | Potency, µM (titrated, usually from 57.5 µM), for inactives: at the highest dose activity change, positive = activation, most hits filed as activators | HEK293 HTT-AS promoter firefly luciferase reporter, 24 h; response scale: percent change from vehicle, -100% = no light | AID 1508624, 2021; note: nearly all actives have a fitted effect of over 55% in size
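HEK293 Fluc reporter, 2,500 cells/well, 24 h pre-culture; cpds up to 57.5 uM final, 24 h 37 degrees C; Dual-Glo, 10 min RT; normalized vehicle = 0%, zero RLU = -100%.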
GALC G270D act: A Novel Cell-Based Assay to Identify Small Molecules for B -Galactocerebrosidase; P54803; AID 1159614, 2016; Potency, µM (series often up to 57.5 µM), usual class: activators; 145M-Twi-hGALC-G270D cells (Twitcher mouse brain line with human GALC G270D), HMU-beta-Gal fluorescence, 48 h; 0.1% of 45,000 active; note: 0% is about no effect; nearly all actives have a fitted effect of over 65% in size
Target sequence (P54803 whole entry G286D): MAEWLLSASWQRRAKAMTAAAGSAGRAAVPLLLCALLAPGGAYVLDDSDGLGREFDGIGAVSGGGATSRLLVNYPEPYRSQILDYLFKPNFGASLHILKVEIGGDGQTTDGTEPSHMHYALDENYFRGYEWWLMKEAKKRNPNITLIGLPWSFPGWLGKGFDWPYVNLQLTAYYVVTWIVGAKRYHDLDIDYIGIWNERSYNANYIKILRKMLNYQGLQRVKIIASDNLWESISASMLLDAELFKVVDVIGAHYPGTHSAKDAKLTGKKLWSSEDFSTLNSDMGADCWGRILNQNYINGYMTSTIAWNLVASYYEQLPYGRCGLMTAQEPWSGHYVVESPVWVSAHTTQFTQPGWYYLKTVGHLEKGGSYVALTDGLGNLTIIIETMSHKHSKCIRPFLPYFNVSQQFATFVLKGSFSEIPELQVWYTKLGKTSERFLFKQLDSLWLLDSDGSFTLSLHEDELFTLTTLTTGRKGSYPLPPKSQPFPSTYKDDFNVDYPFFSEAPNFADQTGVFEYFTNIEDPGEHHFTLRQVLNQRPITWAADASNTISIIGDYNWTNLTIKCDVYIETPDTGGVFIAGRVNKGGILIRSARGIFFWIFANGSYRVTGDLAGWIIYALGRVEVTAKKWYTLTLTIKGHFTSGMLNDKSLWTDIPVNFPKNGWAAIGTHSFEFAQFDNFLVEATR
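Live 145M-Twi cells (Twitcher mouse brain-derived, GALC-null) stably expressing human GALC-G270D, with a wild-type GALC line, were compound-treated. Residual GALC activity was then read as fluorescence from 0.1 mM final HMU-β-gal at pH 5.2; higher signal means activation.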
HTT prom inh: Primary qHTS for Identification of Small Molecule Inhibitors of Huntingtin Promoter Activity; HEK293 HTT promoter firefly luciferase reporter, 24 h; Potency, µM (doses to about 57.5 µM), inactives show at the highest dose activity change, negative = inhibition, usual class: inhibitors; 0.93% of 48,000 active; note: nearly all actives have a fitted effect of over 50% in size
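HEK293 luciferase promoter-reporter cells (2,500/well) plated 24 h, then compounds added at up to 57.5 uM final for 24 h at 37 °C. Firefly luminescence by Dual-Glo, normalized to vehicle (0%) and zero RLU (-100%).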
* = called active by the depositor; i = inactive; ? = inconclusive; . = no result given; ! = a repeat was not active; [ ] = remark or other dose. A selection: hits, their analogues and other compounds. The true share with any hit is near 2.7%. Calls come from the whole dose curve; as a rule, active = well fitted curve in the direction sought with a large enough effect; inconclusive = small, poorly fitted or top-dose-only effect, or another doubt; inactive = no such curve, though single readings can be large; an effect the other way counts as inactive or inconclusive. Potency is the fitted concentration of half-maximal effect.

SMILES	NTMT1 inh	HTT-AS promoter	GALC G270D act	HTT prom inh
CNC(=O)c1ccc(NC(=O)c2nsc3ccccc23)cc1	40µM*	-60%	i	?
O=C(O)c1cc(O)c(O)c(O)c1	?	-3%	i	-3%
COc1ccc(-c2nc3ccccc3s2)cc1NC(=O)c1cccc([N+](=O)[O-])c1C	?	2µM*	i	71%
CCOc1ccccc1N1CC(c2nc3ccccc3n2CCCOc2ccccc2OC)CC1=O (stereo unspecified)	3%	7%	i	2%
CCc1nnc(-c2cnn(C)c2N)n1CCCn1ccnc1	1%	.	.	.
O=c1oc2ccc3ccccc3c2cc1-c1nnc(Nc2ccccc2F)s1	-3%	-1%	i	5%
COc1ccc(C(=O)COC(=O)CCCC(=O)Nc2ccc(C(C)=O)cc2)cc1	20%	?	i	66%
CCCCCCCCCCCCCCCC(=O)O	6%[57.5 µM]	2%	i	-4%
CC(C)Oc1ccc(CNC(=O)Cn2nc(N3CCN(c4ccccc4)CC3)ccc2=O)cc1	89µM*	-29%	i	-15%
O=C(NCc1ccccc1)c1ccc(NC(=O)N2CCSc3ncccc32)cc1	89µM*	-33%	i	-37%
COc1ccccc1Nc1nn2c(=O)c3ccc(C(=O)NCCc4ccccc4)cc3nc2s1	?	-73%	i	7.1µM*
Fc1ccc(-n2ncc3c(NCCC4=CCCCC4)ncnc32)cc1	?	10µM*	i	38%
CCn1c(=O)c2cc(C(=O)NCCCN(C)Cc3ccccc3)sc2c2ccccc21	?	-3%	i	11%
O=c1c(O)c(-c2ccc(O)c(O)c2)oc2cc(O)ccc12	50µM*!	-18%	.	?
Cc1cc(NC(=O)c2oc3c(c2C)-c2[nH]ncc2CC3)ccc1Br	-28%	1.1µM*	i	68%
NS(=O)(=O)OC[C@@H]1C[C@@H](n2ccc3c(N[C@H]4CCc5ccccc54)ncnc32)C[C@@H]1O	40µM*!	.	.	.
Cc1oc2c(c(C)cc3oc(=O)c(CC(=O)NCc4ccccc4)c(C)c32)c1C	-15%	-11%	i	0%
C=CC(C)(CC/C=C(\C)C(=O)OC)OC1OC(COC(=O)CC(C)(O)CC(=O)O)C(O)C(O)C1O (stereo unspecified)	-13%[29.8 µM]	.	.	.
COc1ccccc1CNC(=O)CSc1ncc2c(n1)-c1ccc(Cl)cc1N(Cc1ccccc1)S2(=O)=O	2%	-8%	i	-2%
Cc1cc(Nc2cccc(C(F)(F)F)c2)ncn1	-18%	-11%	i	-15%
Cc1oc(-c2cccc(Cl)c2)nc1CS(=O)(=O)CC(=O)NCc1ccccc1Cl	89µM*	-18%	i	-12%
Cc1cc(NC(=O)NCCN2CCC(O)(Cc3ccccc3)CC2)c2ccccc2n1	0%[57.5 µM]	.	.	.
CCOc1ccc(CN2CCN(Cc3ccc4c(c3)c3ccccc3n4CC)CC2)cc1	-17%	-58%	i	32µM*
CC1(C)CCC2(CC1)N[C@@H](C(=O)N[C@@H]1CC[C@@H](C(N)=O)OC1)[C@H](c1ccnc(Cl)c1F)[C@]21C(=O)Nc2cc(Cl)ccc21	-5%	.	.	.
O=C(Nc1cccc2c(=O)cc(-c3nn[nH]n3)oc12)c1ccc(OCCCCc2ccccc2)cc1	18µM*	-31%	i	?
Cc1cccc(CNc2ccnc(-c3cc(C(F)(F)F)cc(C(F)(F)F)c3)n2)c1	11%	.	.	.
CCOc1ccc(CNC(=O)Cn2nc(N3CCN(c4ccccc4)CC3)ccc2=O)cc1	-8%	-26%	i	-15%
Cc1ccc(-n2nc(C(=O)N3CCN(c4ccccc4)CC3)c(=O)n(C)c2=O)cc1	-1%	-5%	i	1%
CCCCN(C)C(=O)Cn1nc(-c2cncnc2)ccc1=O	4%	.	.	.

Source: PubChem (National Center for Advancing Translational Sciences (NCATS))
